Experimental data as given in the supplement of paper PMC11732987, “Enantioselective OTUD7B fragment discovery through chemoproteomics screening and high-throughput optimisation” (Communications Chemistry, 2025).

These molecules were tested against USP14 (UniProt P54578) (assay: log2 ratio of Biotin-Ahx-Ub-VS probe labelling (fragment/DMSO); higher = less target engagement (more negative = stronger competition), active = hit call of the paper (q ≤ 0.05, log2 ratio ≤ -1)). Conditions: compound concentration: 200 uM; treatment time: 3 h.
Sequence of USP14 (P54578 whole entry, the tested form may be a part): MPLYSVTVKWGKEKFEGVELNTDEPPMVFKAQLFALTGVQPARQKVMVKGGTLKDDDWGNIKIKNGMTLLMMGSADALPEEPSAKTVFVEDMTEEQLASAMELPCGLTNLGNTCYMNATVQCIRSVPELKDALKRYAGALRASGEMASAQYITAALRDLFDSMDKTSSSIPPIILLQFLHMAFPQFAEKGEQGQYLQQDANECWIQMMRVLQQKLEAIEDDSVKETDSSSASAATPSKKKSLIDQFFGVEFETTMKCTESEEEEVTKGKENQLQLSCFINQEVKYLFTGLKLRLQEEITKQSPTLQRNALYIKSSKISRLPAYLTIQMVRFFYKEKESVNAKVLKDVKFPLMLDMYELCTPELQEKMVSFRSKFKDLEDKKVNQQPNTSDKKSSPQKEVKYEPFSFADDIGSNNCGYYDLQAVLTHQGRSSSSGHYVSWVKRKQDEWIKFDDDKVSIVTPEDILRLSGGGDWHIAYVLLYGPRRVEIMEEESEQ
Description: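 Competitive ABPP in HEK293T cell lysate. Lysates were treated with each chloroacetamide fragment at 200 µM for 3 h, then with Biotin-Ahx-Ub-VS (0.5 µM, 1 h), NeutrAvidin-enriched and analysed by diaPASEF LC-MS/MS. Protein LFQ was median-normalised; average log2 ratio is fragment/DMSO from an unpaired t-test (n=3 treated, n=44 DMSO). Hits: q ≤ 0.05, log2 ratio ≤ -1, unique peptides ≥ 2.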

Structure (SMILES)	log2 ratio of Biotin-Ahx-Ub-VS probe labelling
COc1ccc(Cl)cc1NC(=O)CCl	-0.655 (inactive)
CCN(Cc1ccc(C#N)cc1F)C(=O)CCl	-0.392 (inactive)
Cl.O=C(CCl)NCc1cc2c(nc1O)CCCC2	-0.12 (inactive)
O=C(CCl)Nc1nc(-c2cccs2)cs1	0.15 (inactive)
O=C(CCl)NCc1noc(C2CC2)n1	-0.284 (inactive)
O=C(CCl)NC1CCC(C(F)(F)F)CC1 (stereo not given)	-0.454 (inactive)
O=C(CCl)N1CCCC1c1ccsc1 (stereo not given)	-0.248 (inactive)
Cc1ccc(CNC(=O)CCl)nc1C.Cl	-0.372 (inactive)
CC1CCc2onc(CNC(=O)CCl)c2C1 (stereo not given)	0.328 (inactive)
O=C(CCl)N1CCCCC12CCOCC2	-0.559 (inactive)
Cc1nc(CC2CCN(C(=O)CCl)CC2)no1	-0.561 (inactive)
O=C(CCl)N1CCOCC1C1CC1 (stereo not given)	-0.212 (inactive)
CN(CCc1ncc(Br)cn1)C(=O)CCl.Cl	-0.0202 (inactive)
O=C(CCl)NC1CCCCNC1=O (stereo not given)	-0.476 (inactive)
O=C(CCl)Nc1nnc(CC(F)(F)F)o1	-0.206 (inactive)
O=C(CCl)NCc1cccc(N2CCCC2=O)c1	-0.0996 (inactive)
CS(=O)(=O)c1ccc(CNC(=O)CCl)cc1	-0.204 (inactive)
Cl.O=C(CCl)N1CCn2cncc2C1	-0.259 (inactive)
CN1c2ccccc2C(NC(=O)CCl)CS1(=O)=O (stereo not given)	-0.335 (inactive)
CC(NC(=O)CCl)c1cccc(Cl)c1 (stereo not given)	-0.42 (inactive)

Structure (SMILES)	log2 ratio of Biotin-Ahx-Ub-VS probe labelling
O=C(CCl)Nc1ccc(N2CCCC2=O)cc1	-0.139 (inactive)
O=C(CCl)NC(Cn1ccccc1=O)c1ccccc1 (stereo not given)	-0.174 (inactive)
O=C(CCl)N1CCC(C(=O)N2CCCC2)CC1	-0.0629 (inactive)
Cl.O=C(CCl)N1CCN(Cc2ccccc2)CC1	-0.745 (inactive)
O=C(CCl)N1CCC(O)(Cc2ccc(F)cc2)C1 (stereo not given)	0.271 (inactive)
O=C(CN1CCN(C(=O)CCl)CC1)Nc1cccc(F)c1	-0.0714 (inactive)
Cl.O=C(CCl)N1CCn2ncc(O)c2C1	-0.588 (inactive)
Cc1cc(C2CCCN2C(=O)CCl)nn1C.Cl (stereo not given)	-0.361 (inactive)
O=C(CCl)N1CCC(C(O)c2ccc(F)cc2)CC1 (stereo not given)	-0.0836 (inactive)
O=C(CCl)N1CCc2ccccc2C(O)C1 (stereo not given)	-0.255 (inactive)
Cc1cc(CC(C)NC(=O)CCl)n[nH]1 (stereo not given)	-0.00618 (inactive)
CC1(NC(=O)CCl)CCS(=O)(=O)C1 (stereo not given)	-0.815 (inactive)
O=C(CCl)N1CCOC2(CCC2)C1	0.0484 (inactive)
Cc1nc(-c2cccc(NC(=O)CCl)c2)cs1	-0.378 (inactive)
CN(C)C(=O)c1ccc(CNC(=O)CCl)cc1	0.0549 (inactive)
O=C(CCl)N1CCOC(CCc2ccccc2)C1 (stereo not given)	-0.562 (inactive)
Cl.Cn1c(CNC(=O)CCl)nc2cccnc21	-0.0826 (inactive)
CN(Cc1nc2ccccc2[nH]1)C(=O)CCl.Cl	0.0145 (inactive)
Cc1cccc(NC(=O)CCl)c1C	-0.488 (inactive)
O=C(O)C1Cc2ccccc2CN1C(=O)CCl (stereo not given)	-0.621 (inactive)
